Test results taken from PubChem BioAssay (NCATS).
Results filed as inconclusive are left out. A number with no mark means an inactive call. Activity calls are given as the source filed them. Calls come from the whole dose curve; as a rule, active = well fitted inhibition curve with a large enough effect; inconclusive = small, poorly fitted or top-dose-only effect; inactive = flat fitted curve, though single readings scatter.

biological target: Calcium and integrin-binding protein 1 (Homo sapiens) (UniProt Q99828); experiment: Primary qHTS for Identification of Calcium Integrin Binding Protein 1 (CIB1) Competitor (AID 1508620); details: CIB1-GST / FITC-alphaIIb peptide fluorescence polarization; series mostly up to 114 µM; activity change, negative = inhibition: at the top concentration; for activity change, negative = inhibition: top concentration of the series differs between compounds
In short: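 Fluorescence polarization competition: GST-tagged CIB1 (1 uM final) preincubated with compound 15 min at room temperature, then FITC-labelled alphaIIb peptide (100 nM final) added. After 15 min at room temperature, polarization read at Ex 480/Em 540.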
% is set by controls: 0 for no effect and ±100 for the full control effect; potency is the fitted concentration of half-maximal effect.

Sequence of Calcium and integrin-binding protein 1 (Homo sapiens) (Q99828 whole entry, looked up): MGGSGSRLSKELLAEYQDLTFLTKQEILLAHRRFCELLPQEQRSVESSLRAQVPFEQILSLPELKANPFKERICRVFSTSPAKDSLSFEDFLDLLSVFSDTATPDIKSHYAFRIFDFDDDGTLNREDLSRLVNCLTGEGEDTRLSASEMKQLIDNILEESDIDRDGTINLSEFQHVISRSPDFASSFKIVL

Structure (SMILES)	activity change, negative = inhibition	Potency
O=[S+]([O-])(Nc1nccs1)c1ccc(NCc2ccc(Cl)c(Cl)c2)cc1	-13.8%	
CC(=O)Nc1sc2c(c1-c1cccc(F)c1)CCNC2	8.66%	
O=C(c1cc2sccc2n1Cc1ccccc1)N(CCc1ccc(O)c(O)c1)Cc1ccccc1	4.03%	
O=C(Nc1ccc2ccccc2c1)Nc1nnc(Br)s1	8.09%	
CC(C)c1cc(C(C)C)c(S(=O)(=O)Nc2cccc3cccnc23)c(C(C)C)c1	4.04%	
CC(=O)NC(C)c1cc(Cl)c2ccccc2c1O (stereo not given)	-11.9%	
O=C1Nc2ccccc2/C1=C\c1ccc(O)c(Cl)c1	-9.82%	
Cc1cc(C)nc(NC(=S)N2CCN(c3ccccn3)CC2)c1		inactive
COc1cc(CNc2ncnc3ccc(-c4c(C)noc4C)cc23)cc(OC)c1OC	1.62%	
O=C(O)c1cccc(-n2cccc2)c1	-0.414%	
O=S(=O)(c1ccc2c(c1)OCCO2)C1CCC(O)CC1 (stereo not given)		inactive
Cc1cnc(-c2ccccc2C(C)C)nc1NCc1ccc(-c2nn[nH]n2)cc1	-6.12%	
Cc1c(P(=S)(c2ccccc2)c2ccccc2)c2ccccc2n1C(=O)Cc1ccccc1	0.757%	
O=C(O)C1C2C(=O)N(c3ccccc3)C[C@@]23C=C[C@@H]1O3 (stereo not given in full)	5.6%	
Oc1ccc(COC2CCCC2)c2cccnc12	-1.54%	
O=C(O)c1ccc2c(c1)C(=O)N([C@H](Cc1ccc(Cl)cc1)C(=O)O)C2=O	-0.712%	
CC(C)(C)n1cnc2cc(C(=O)N3CCCCC3)ccc21	8.77%	
O=C(Nc1ccccn1)c1sc2ccccc2c1Cl	2.81%	
O=C(Nc1cccc(Cc2ccccc2)c1)c1ccc(-c2cccc([N+](=O)[O-])c2)o1	3.13%	
COc1ccc(Cl)cc1S(=O)(=O)N1CCN(S(=O)(=O)c2ccc3c(c2)OCCO3)CC1	-1.38%	

Structure (SMILES)	activity change, negative = inhibition	Potency
COc1cc(-c2no[n+]([O-])c2C#N)cc(OC)c1OC	1.22%	
Cc1ccc(C(=O)Nc2ccc(N3CCCCC3)cc2)cc1	1.78%	
Fc1ccccc1N1CCN(c2nc(-c3cccs3)nc3ccccc23)CC1	-1.98%	
Cc1cnc(-c2ccccc2C(F)F)nc1NCc1ccc(-n2ccnn2)cc1	4.72%	
CC(C)N1CCc2c(sc(NC(=O)Cc3ccccc3)c2-c2nc3ccccc3s2)C1		28.2 µM (active)
N#CN1CCC(NC(=O)c2cccc(C(F)(F)F)c2)CC1	-0.282%	
Cc1ccc(S(=O)(=O)Nc2cccc3cccnc23)cc1	1.42%	
N#Cc1cccc(-c2noc(-c3ccccc3F)n2)c1	2.85%	
Cn1nnnc1Sc1ncnc2scc(Br)c12	-1.87%	
Cc1ccc(OCCn2c(CCNC(=O)/C=C/c3ccccc3Br)nc3ccccc32)cc1	27.3%	
Cc1ccc(CN(C)c2ncnc3ccc(-c4ccc(C(=O)O)o4)cc23)o1	1.6%	
O=C(CN1C(=O)N/C(=C\c2cn(-c3cccc(C(=O)O)c3)cn2)C1=O)Nc1ccccc1Cl	-6.35%	
COc1cc(C2Nc3ccccc3C(=O)N2Cc2ccccc2)ccc1OCc1ccc(NC(C)=O)cc1 (stereo not given)	-0.0571%	
Cc1ccc(Cl)cc1NS(=O)(=O)c1cc2c(cc1Cl)CCC(=O)N2	-0.0658%	
FC(F)(F)c1ccccc1-c1nc(NCc2ccc(C3CCCCC3)cc2)c2ccccc2n1	5.01%	
Cc1ccc(NS(=O)(=O)c2cc3c(cc2-c2ccsc2)NC(=O)CO3)cc1C	0.612%	
CN(C)c1cccc(-c2csc(N3CCC(C(N)=O)CC3)n2)c1	-15.9%	
CC(=O)N1CCN(c2ccc(NS(=O)(=O)c3ccc4c(c3)CC(=O)N4)cc2)CC1	-18% [at 228 µM]	
CC(C)(C)CNc1nc(C#N)nc(Nc2ccccc2)n1	1.5%	
O=S(=O)(c1ccc2c(c1)OCCO2)C1CCC(S(=O)(=O)c2c(F)cccc2F)CC1 (stereo not given)		inactive
